From PubChem BioAssay (NCI)
The panel holds about 83,000 compounds, 20% with a hit somewhere; the sample as a whole holds those more often.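 Step 1: grow cells in 96-well plates. Step 2: add test compound at a single concentration. Step 3: incubate 48 h. Step 4: record percent growth.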 Unmarked numbers belong to inactive results. Calls of active or inactive are those of the source. How the source made its calls: active means growth percent below 10; inactive means the rest.

Experiments:
Test in all cases: NCI-60 one-dose screen, 48 h (100 = growth as untreated, 0 = no growth, -100 = all killed)
Conditions in all cases: 10 µM unless noted
[1] = tested on: EKVX NSCLC
[2] = tested on: SN12C renal
[3] = tested on: UO-31 renal
[4] = tested on: TK-10 renal
[5] = tested on: ACHN renal
[6] = tested on: A498 renal
[7] = tested on: CCRF-CEM leukemia
[8] = tested on: MOLT-4 leukemia
[9] = tested on: SR leukemia
[10] = tested on: RPMI-8226 leukemia
[11] = tested on: OVCAR-8 ovarian
[12] = tested on: OVCAR-5 ovarian
[13] = tested on: OVCAR-4 ovarian
[14] = tested on: SK-OV-3 ovarian
[15] = tested on: IGROV1 ovarian
[16] = tested on: OVCAR-3 ovarian
[17] = tested on: HS 578T breast
[18] = tested on: NCI/ADR-RES ovarian
[19] = tested on: T-47D breast
[20] = tested on: CAKI-1 renal

| SMILES | growth [1] | growth [2] | growth [3] | growth [4] | growth [5] | growth [6] | growth [7] | growth [8] | growth [9] [%] | growth [10] | growth [11] | growth [12] | growth [13] | growth [14] | growth [15] | growth [16] | growth [17] | growth [18] | growth [19] | growth [20] |
| --- | --- | --- | --- | --- | --- | --- | --- | --- | --- | --- | --- | --- | --- | --- | --- | --- | --- | --- | --- | --- |
| CNc1ccc(CSc2ccc(Cl)cc2)cc1 | 104% | 92.2% | 58.3% | 126% | 106% | 87% | 33.3% | 61.5% | 55.8 | 35.8% | 103% | 90.2% | 85.6% | 107% | 81.9% | 109% | 123% | 97% | 80.3% | – |
| O=C(O)c1ccccc1C(=O)OC1CCCC2CCCC21 (configuration not stated) | 92.4% | 95.8% | 104% | 116% | 103% | – | 97% | 98.7% | 104 | 111% | 106% | 99.2% | – | 112% | – | 122% | – | 99% | 96.1% | 93.1% |
| O=C(Nc1nc2ccccc2s1)c1cc(-c2ccc(F)cc2)n2nc(-c3ccccc3)cc2n1 | 68.8% | 57.5% | 51.4% | 129% | 13.5% | -9.36% (active) | 21.6% | 61.9% | 18.6 | 50.9% | 56.1% | 64.7% | -24.7% (active) | 35% | 78% | 20.3% | 59.7% | 61.8% | 45.4% | – |
| O=C(/C=C/c1ccccc1)CC(c1ccccc1)N1CCOCC1 (configuration not stated) | 117% | 94.5% | 61.3% | 77% | 87.8% | – | – | 78.4% | – | – | 85.1% | 98.7% | 105% | 98.4% | 91.8% | 78.9% | – | 104% | 81.3% | 103% |
| CN1C(=O)/C(=C/c2nc(-c3cccc(F)c3)n3ccccc23)c2ccccc21 | 79% | 85.9% | 89.8% | 61.7% | 39.9% | – | 88.9% | 71.6% | 60.5 | – | 34.9% | 100% | 41.9% | 66.6% | 7.47% (active) | 60.6% | 33% | 66.4% | 50.1% | 68% |
| O=Cc1c[nH]c2ccc(NC(=O)OCc3ccccc3)cc12 | 106% | 90.3% | 106% | 88.1% | 108% | 231% | 83.8% | 152% | 80.4 | 93% | 103% | 97.5% | 104% | 97.6% | 32.4% | 123% | 252% | 96.3% | 84.2% | – |
| Nc1nc(SCC2(CCl)COC2)c2[nH]cnc2n1 | 107% | 100% | 75.9% | 102% | 95.7% | – | 101% | 89% | 83.8 | 96.4% | 95.8% | 100% | 86.8% | 92.9% | 101% | 109% | 89.4% | 109% | 100% | 105% |
| CC/C(=C\c1ccc(N(C)C)cc1)c1nc2ccccc2c(=O)[nH]1 | 93% | 106% | 108% | 51.1% | 93.4% | 118% | 110% | 140% | 77.4 | 79.4% | 106% | 92.9% | 95.8% | 109% | 66.4% | 116% | 328% | 98.3% | 79.2% | – |
| CCCn1cnc2c1c(=O)n(CCCCC(C)=O)c(=O)n2C | 108% | 124% | 80.9% | 114% | 101% | – | 109% | 92% | 87.5 | 101% | 98.3% | 110% | 97.1% | 95.1% | 97.6% | 115% | 104% | 108% | 99% | 103% |
| COc1ccc(C2CC(c3ccc(OC)c(OC)c3)=NN2C(=O)c2cc(OC)c(OC)c(OC)c2)cc1 (configuration not stated) | 48.2% | 41.5% | 21.1% | 18.4% | 48.7% | – | 24.3% | 47.1% | 20.6 | 50.2% | 34.2% | 66.5% | 58.8% | 30.3% | 31.5% | -45.1% (active) | -14% (active) | 13% | 36.4% | 12.1% |
| Cc1cc(NC(=O)Nc2cc(Cl)ccc2C)no1 | 87% | 109% | 96.2% | 231% | 103% | 133% | 109% | 97.5% | 59.4 | 88.8% | 110% | 104% | 99.6% | 99.7% | 68.5% | 117% | 125% | 101% | 89.4% | – |
| CC(CCC(=O)O)(NC(=O)c1ccc([N+](=O)[O-])cc1)C(=O)O (configuration not stated) | 114% | 107% | 86.2% | 106% | 125% | 108% | 103% | 93.6% | 95.7 | 116% | 102% | 118% | 111% | 96% | 115% | – | 105% | 108% | 93.7% | – |
| O=C1C[C@@H]2/C(=C(O)\C=C\c3ccccc3)C(=O)C=C[C@@H]2O1 | 25.6% | -21.8% (active) | -85.9% (active) | 3.39% (active) | -17.7% (active) | – | 12.5% | 6.97% (active) | 10.2 | 32.5% | 8.54% (active) | 51.5% | – | 86.1% | -52.6% (active) | -46.2% (active) | -2.33% (active) | 7.67% (active) | 16.7% | -54% (active) |
| O=C(Nc1ccc(Cl)cc1)Nc1ccc(Nc2nncc3ccccc23)cc1 | 20.6% | 26.4% | 19% | 32% | 22.4% | 24.5% | 13.1% | -1.61% (active) | 17.5 | 8.62% (active) | 18.2% | 85.6% | 11.1% | 38.2% | 39.7% | 17.6% | 58.3% | 36.2% | -6.32% (active) | – |
| COc1ccc(/C=N/NC(=O)c2ccc(S(C)(=O)=O)cc2)cc1OC | 103% | 98.3% | 90.8% | 96.9% | 102% | 94.6% | 103% | 65.9% | 92.5 | 97.1% | – | 111% | 96.2% | 102% | 109% | 108% | 102% | 108% | 96.6% | – |
| CSc1ncc2ncn(C3OC(CO)C(O)C3O)c2n1 (configuration not stated) | 107% | 120% | 111% | 122% | 105% | 99.6% | 99% | 109% | – | – | 138% | 156% | 101% | 104% | – | – | 95.2% | 143% | 101% | – |
| COc1ccc2nc3cc(Cl)ccc3c(Nc3cc(C(C)C)c(O)cc3C)c2c1 | 25% | 54.9% | -6.15% (active) | 15.7% | 61.6% | 60.2% | -25.9% (active) | 18% | – | – | 50.4% | 68.7% | 30.2% | 63.3% | – | – | 65.5% | 38% | 13.9% | – |
| CO[C@H]1CC(O[C@@H]2/C(C)=C/C[C@@H]3C[C@@H](C[C@]4(CC[C@H](C)[C@@H](C5CCCCC5)O4)O3)OC(=O)[C@@H]3C=C(C)/C(=N/O)[C@H]4OC/C(=C\C=C\[C@@H]2C)[C@]43O)O[C@@H](C)C1O (some centres not stated) | -85.9% (active) | -82.4% (active) | -90.5% (active) | -90.4% (active) | -94.4% (active) | -96.2% (active) | -47.9% (active) | -36.7% (active) | – | -28.8% (active) | -51.3% (active) | -83% (active) | -88.5% (active) | -98.4% (active) | -47.4% (active) | -98.3% (active) | -43.7% (active) | -76.3% (active) | -78.1% (active) | – |
